DAX1 inh: NR0B1 (DAX1) inhibition. P51843. HEK293 Gal4-DAX1 luciferase reporter, luminescence. inhibition, % at 6.75 µM. actives 0.99% (n = 340,000). AID 504766;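 active = inhibition above the mean over all tested compounds plus 3 SD, cut at about 4.2% in these data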;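 note: inhibition shows as a rise in luminescence from relieved DAX1 repression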
Target sequence (P51843 207-470 limits assumed): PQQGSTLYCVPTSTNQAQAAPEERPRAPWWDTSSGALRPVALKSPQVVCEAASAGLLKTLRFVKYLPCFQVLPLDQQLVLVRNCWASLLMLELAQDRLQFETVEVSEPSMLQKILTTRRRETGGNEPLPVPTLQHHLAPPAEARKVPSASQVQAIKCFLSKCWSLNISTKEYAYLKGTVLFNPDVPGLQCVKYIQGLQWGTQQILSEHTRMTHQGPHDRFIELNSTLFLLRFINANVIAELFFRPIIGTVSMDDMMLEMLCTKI
AHR activator: activates the human aryl hydrocarbon receptor | P35869 | activation, % at 5 µM | actives 2.5% (n = 320,000) | AHR-responsive luciferase reporter cells, luminescence; in the data active = activation above about 47%
HSF1 inh: HSF1 inhibition; activity change, negative = inhibition, % at 7.5 µM (by protocol); actives 0.77% (n = 300,000); NIH3T3-HGL HSE-luciferase, MG132-induced, luminescence 8 h; stronger effect = lower value;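 active = more than half of replicate wells show activity change below -50%, luminescence cut by over half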;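 note: luciferase reports HSF-1 transcriptional activity via heat shock element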
GAA850 FXN act: frataxin GAA850 promoter activation; HEK293 lucGAA850 FXN promoter luciferase reporter, 24 h; percent of 10 µM SAHA response; activation, % at 6 µM; actives 0.56% (n = 360,000);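 active = activation above the average of all compounds screened plus 3 SD, cutoff fixed separately per campaign, cut at about 7.5% in these data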
HSF1 activator: increases HSF-1 driven luciferase reporter signal. NIH3T3-HGL HSF-1 luciferase reporter, MG132, 8 h; 100% = twice DMSO control signal. actives 1.7% (n = 300,000). activation, % at 9 µM. AID 504408;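 active = mean replicate activation of at least 50% with a set share of replicates each reaching 50%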
HSP90 refold inh: blocks HSP90-mediated luciferase refolding in reticulocyte lysate | Rabbit reticulocyte lysate, luciferase refolding luminescence, 3 h | inhibition, % at 5.6 µM | actives 0.91% (n = 290,000);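 active = inhibition above the screen-wide mean plus 3 SD, computed separately per campaign, cut at about 16% in these data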;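 note: inhibitors lower the luminescence because luciferase stays unfolded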
A number is an active result; . = inactive; / = not tested or not shown. Shown are actives, neighbours in structure and some others; about 5.9% of the full set was active somewhere.

SMILES	DAX1 inh	AHR activator	HSF1 inh	GAA850 FXN act	HSF1 activator	HSP90 refold inh
COc1ccc(Cl)cc1NC(=O)CN(C)C(=O)c1sccc1-c1ccccc1	.	55.2	/	.	/	/
COc1ccc(NC(=O)C[C@H]2C(=O)N(C3CCCCC3)C[C@@H]2CSC)cc1	.	/	/	.	/	/
CN1CCN(CC(=O)Nc2nnc(-c3cccs3)s2)CC1	.	111	-54	.	.	.
COc1ccc(C2=NN3C(C2)c2ccccc2OC32C(=O)N(C)c3ccccc32)cc1 (stereo unspecified)	.	.	.	.	92	.
Cc1cc(C)cc(OCC(O)CN2C(=O)NC(C)(C)C2=O)c1 (stereo unspecified)	.	.	.	.	64	.
CCOC(=O)C(=O)/C(C#N)=C/Nc1ccccc1	.	.	.	.	52	.
COc1ccccc1/C=C/C1=NC(=C\C=C/c2ccccc2)/C(=O)O1	.	.	.	.	171	.
O=C(c1ccc(F)cc1)N1CCN2C(=O)c3ccccc3C12c1ccc(Cl)cc1 (stereo unspecified)	4.2	.	.	.	.	.
COC(=O)c1cccc(NC(=O)Nc2ccccc2OC)c1	6.5	.	.	.	.	.
Fc1ccc(C2=CC(c3ccc(Br)o3)n3ncnc3N2)cc1 (stereo unspecified)	.	87	/	.	/	.
COc1ccc(CCNC(=O)Nc2cccc([N+](=O)[O-])c2)cc1OC	.	.	.	.	71	.
COC(=O)C1CC(c2ccccc2)N(c2ccccc2)O1 (stereo unspecified)	.	/	/	.	/	/
O=C(Nc1cccc(-c2nc3cccnc3s2)c1)c1cccnc1Cl	.	.	.	.	.	.
COc1ccc(OC)c(/C=C/C(=O)N(C)CC(=O)Nc2ccc(N3CCOCC3)cc2)c1	.	.	/	.	/	/
COc1ccc(N2C(=O)c3ccccc3NC2c2ccc(OC)c(Cn3cc([N+](=O)[O-])cn3)c2)cc1 (stereo unspecified)	.	.	-68	.	.	.
COc1cc(NC(=S)Nc2cccc(C)n2)cc(OC)c1OC	.	69	.	.	.	.
COc1ccc(C(=O)CSc2nc3ccccc3n2CC(=O)c2ccccc2)cc1	.	.	.	.	.	.
COc1ccc(CCN2CC(C(=O)NCc3ccon3)CCC2=O)cc1 (stereo unspecified)	.	/	/	.	/	/
O=C(Nc1nc(-c2ccc(Br)cc2)cs1)c1cccnc1	.	.	.	.	.	.
CCCCOc1ncnc2c1[nH]c1ccccc12	.	50	.	.	.	.
Cc1ccc(S(=O)(=O)N2CCC(C(=O)N[C@@H](Cc3ccccc3)C(=O)O)CC2)cc1	.	.	-78.0	.	.	.
COc1ccc(NC2=C(Cl)C(=O)N(CCc3ccccc3)C2=O)c(OC)c1	.	.	.	.	.	.
O=C(CNC(=O)c1ccco1)N=Nc1c(O)n(CCc2ccccc2)c2ccccc12	.	58.7	.	.	.	.
COc1cc(Nc2ccn3nc(-c4ccccc4Cl)cc3n2)cc(OC)c1OC	/	/	/	.	/	/
Cc1csc(NS(=O)(=O)c2cccc([N+](=O)[O-])c2)n1	6.1	.	.	.	.	.
SMILES	DAX1 inh	AHR activator	HSF1 inh	GAA850 FXN act	HSF1 activator	HSP90 refold inh
CCOc1ccccc1NC(=O)c1ccc2c(c1)C(=O)N(CC(C)C)C2=O	.	50	.	.	.	.
COc1ccccc1C(=O)C1CCCN(C(=O)c2ccc(Cl)cc2)C1 (stereo unspecified)	.	/	/	.	/	/
O=C(N/N=C/c1ccccc1[N+](=O)[O-])c1cnccn1	4.3	.	.	.	.	.
COc1cccc(/C=N/Nc2nnc3c(n2)[nH]c2ccccc23)c1OC	.	.	.	.	.	.
CCN(C(=O)COC(=O)c1ccc(=O)n(Cc2ccccc2)n1)C1CCCCC1	.	.	/	.	/	/
CC(C)CNc1nc(NC(C)(C)C)nc(Oc2ccc(=O)[nH]n2)n1	.	.	.	.	.	.
C/C(=C\c1ccc(Cl)cc1)C(=O)c1c(C)cc(C)[nH]c1=O	4.5	.	.	.	.	.
COc1ccc(/C=C/C(=O)NC(C)C)cc1Br	.	.	/	.	/	.
CCCCNC(=S)Nc1cc([N+](=O)[O-])ccc1C	.	.	.	.	.	.
CCOC(=O)C(=O)Cc1cccnn1	.	/	/	.	/	/
C[n+]1ccc(/C=C/c2ccccc2O)c2ccccc21	.	63	.	.	.	.
c1ccc2[nH]c(-c3ccc4c(c3)OCO4)nc2c1	/	.	.	.	.	/

Compound activity as filed in PubChem BioAssay.
